Where “and” joins values, the source holds several entries; their conditions need not be identical. Equal values may be shown once. Results filed as inconclusive are left out. Calls of active or inactive are those of the source. The call rests on the fitted dose curve; in most records, active means well fitted curve in the direction sought with a large enough effect; inconclusive means small, poorly fitted or top-dose-only effect, or another doubt; inactive means no such curve, though single readings can be large; an effect the other way counts as inactive or inconclusive.
Assays:
[1] = system: CASKI; assay: Primary qHTS to identify gynecologic anti-cancer compounds using libraries of approved drugs and bioactive compounds (AID 1345084); settings: Gynecologic cancer cell panel viability, ATPlite luminescence, 48 h; series mostly up to 57.5 µM; further: nearly all actives have a fitted effect of over 55% in size
Method in brief: (§1)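 Luminescence from the ATPlite ATP-monitoring reagent indicates viable cell number; lower signal means cytotoxicity. Cells received compound 16 h after seeding and were exposed for 48 h across five concentrations.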

[2] = system: Es-2; assay: as above; settings: Gynecologic cancer cell panel viability, ATPlite luminescence, 48 h; series mostly up to 57.5 µM
Method in brief: as §1

[3] = system: HeLa; assay: as above; settings: Gynecologic cancer cell panel viability, ATPlite luminescence, 48 h; series mostly up to 57.5 µM
Method in brief: as §1

[4] = system: Hek293T; assay: as above; settings: Gynecologic cancer cell panel viability, ATPlite luminescence, 48 h, control line for the selectivity index; series mostly up to 57.5 µM
Method in brief: as §1

[5] = system: JEG-3; assay: as above; settings: Gynecologic cancer cell panel viability, ATPlite luminescence, 48 h; series mostly up to 57.5 µM
Method in brief: as §1

[6] = system: OV90; assay: as above; settings: Gynecologic cancer cell panel viability, ATPlite luminescence, 48 h; series mostly up to 57.5 µM
Method in brief: as §1

[7] = system: PA-1; assay: as above; settings: Gynecologic cancer cell panel viability, ATPlite luminescence, 48 h; series mostly up to 57.5 µM
Method in brief: as §1

[8] = system: SKOV3; assay: as above; settings: Gynecologic cancer cell panel viability, ATPlite luminescence, 48 h; series mostly up to 57.5 µM
Method in brief: as §1

[9] = system: Tov-21-G; assay: as above; settings: Gynecologic cancer cell panel viability, ATPlite luminescence, 48 h; series mostly up to 57.5 µM
Method in brief: as §1

[10] = system: Tov112D; assay: as above; settings: Gynecologic cancer cell panel viability, ATPlite luminescence, 48 h; series mostly up to 57.5 µM
Method in brief: as §1

[11] = Drug repurposing screens with cells derived from glioblastoma tumor samples (AID 1345199); settings: GBM patient neurospheres viability, ATP luminescence, 48 h; further: nearly all actives have a fitted effect of over 40% in size
Method in brief: (§2)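 Four patient lines of CD133+ GBM neurospheres were screened at several concentrations; hits were retested in those lines plus three slower-growing GBM lines, using 48-hour treatment and ATP-based viability.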

[12] = system: astro; assay: as above; settings: viability, ATP luminescence, 48 h; series mostly up to 45.9 µM
Method in brief: as §2

[13] = at 45.9 µM (top of the series), tumour line B
[14] = at 45.9 µM (top of the series), tumour line D
[15] = at 46.1 µM (top of the series), tumour line C
[16] = at 46 µM (top of the series), tumour line A
[17] = at 20 µM (top of the series), tumour line C
[18] = at 21.2 µM (top of the series), tumour line B
[19] = at 21.2 µM (top of the series), tumour line D
[20] = at 21.3 µM (top of the series), tumour line A
On the % scale 0 is the no-effect control and ±100 the full control effect.

CC1=C(/C=C/C(C)=C/C=C/C(C)=C/C(=O)O)C(C)(C)CCC1
inactive: Potency [1] | Potency [2] | Potency [3] | Potency [4] | Potency [5] | Potency [6] | Potency [7] | Potency [8] | Potency [9] | Potency [10] | activity, negative = cell killing [11, 13] -21.7% | activity, negative = cell killing [11, 14] -18.7% | activity, negative = cell killing [11, 15] -15.9%

N[C@@H](CSSC[C@H](N)C(=O)O)C(=O)O
inactive: activity change, negative = cytotoxicity [1] 7.1% [at 0.462 µM] | activity change, negative = cytotoxicity [2] -1.97% [at 0.462 µM] | activity change, negative = cytotoxicity [3] 1.97% [at 0.462 µM] | activity change, negative = cytotoxicity [4] 4.09% [at 0.462 µM] | activity change, negative = cytotoxicity [5] -2.56% [at 0.462 µM] | activity change, negative = cytotoxicity [6] 16.5% [at 0.462 µM] | activity change, negative = cytotoxicity [7] -8.19% [at 0.462 µM] | activity change, negative = cytotoxicity [8] 0% [at 0.462 µM] | activity change, negative = cytotoxicity [9] 3.42% [at 0.462 µM] | activity change, negative = cytotoxicity [10] 1.24% [at 0.462 µM] | activity, negative = cell killing [11, 13] 7.37% | activity, negative = cell killing [11, 14] 8.78% | activity, negative = cell killing [11, 16] 8.9% | activity, negative = cell killing [11, 15] -5.12% | Potency [12]

CCN(CC)CCOC(=O)C1(C2CCCCC2)CCCCC1
inactive: Potency [1] | Potency [2] | Potency [3] | Potency [4] | Potency [5] | Potency [6] | Potency [7] | Potency [8] | Potency [9] | Potency [10]

O=C(Oc1ccccc1C(=O)O)c1ccccc1O
inactive: Potency [1] | Potency [2] | Potency [3] | Potency [4] | Potency [5] | Potency [6] | Potency [7] | Potency [8] | Potency [9] | Potency [10] | activity, negative = cell killing [11, 13] -6.94% | activity, negative = cell killing [11, 14] -16.8% | activity, negative = cell killing [11, 16] -11.8% | activity, negative = cell killing [11, 15] 0.529% | Potency [12]

CC1(C)OC(=O)NC1=O
inactive: Potency [1] | Potency [2] | Potency [3] | Potency [4] | Potency [5] | Potency [6] | Potency [7] | Potency [8] | Potency [9] | Potency [10] | activity, negative = cell killing [11, 13] -11.2% | activity, negative = cell killing [11, 14] -10.8% | activity, negative = cell killing [11, 16] -19.4% | activity, negative = cell killing [11, 15] 10.3% | Potency [12]

O=c1cc(CO)occ1O
inactive: Potency [1] | Potency [2] | Potency [3] | Potency [4] | Potency [5] | Potency [6] | Potency [7] | Potency [8] | Potency [9] | Potency [10] | activity, negative = cell killing [11, 13] -1.08% and -4.58% | activity, negative = cell killing [11, 14] 14.9% and -7.17% | activity, negative = cell killing [11, 16] -25.5% and -9.07% | activity, negative = cell killing [11, 15] -15.8% and 18.8% | Potency [12]

CC1=C(CC(=O)O)c2cc(F)ccc2/C1=C\c1ccc(S(C)(=O)=O)cc1
inactive: Potency [1] | Potency [2] | Potency [3] | Potency [4] | Potency [5] | Potency [6] | Potency [7] | Potency [8] | Potency [9] | Potency [10] | activity, negative = cell killing [11, 13] -11.4% | activity, negative = cell killing [11, 14] -18.4% | activity, negative = cell killing [11, 16] -33% | activity, negative = cell killing [11, 15] 4.54% | Potency [12]

C[C@@H]1C[C@H]2[C@@H]3C[C@H](F)C4=CC(=O)C=C[C@]4(C)[C@@]3(F)[C@@H](O)C[C@]2(C)[C@@]1(O)C(=O)CO
inactive: Potency [1] | Potency [2] | Potency [3] | Potency [4] | Potency [5] | Potency [6] | Potency [7] | Potency [8] | Potency [9] | Potency [10] | activity, negative = cell killing [11, 17] 17.9% | activity, negative = cell killing [11, 18] -15.7% | activity, negative = cell killing [11, 19] -7.98% | activity, negative = cell killing [11, 20] -20.6% | Potency [12]

CO/N=C(\C(=O)N[C@@H]1C(=O)N2C(C(=O)O)=C(CSc3nc(=O)c(O)nn3C)CS[C@H]12)c1csc(N)n1
inactive: Potency [1] | Potency [2] | Potency [3] | Potency [4] | Potency [5] | Potency [6] | Potency [7] | Potency [8] | Potency [9] | Potency [10] | activity, negative = cell killing [11, 13] -2.24% | activity, negative = cell killing [11, 14] -10.7% | activity, negative = cell killing [11, 16] -24.8% | activity, negative = cell killing [11, 15] -11.4% | Potency [12]

CCC(=O)c1ccc(O)cc1
inactive: Potency [1] | Potency [2] | Potency [3] | Potency [4] | Potency [5] | Potency [6] | Potency [7] | Potency [8] | Potency [9] | Potency [10] | activity, negative = cell killing [11, 13] -5.56% | activity, negative = cell killing [11, 14] -10.1% | activity, negative = cell killing [11, 16] -28.1% | activity, negative = cell killing [11, 15] -21.6% | Potency [12]

CCCn1cnc2c1c(=O)n(CCCCC(C)=O)c(=O)n2C
inactive: Potency [1] | Potency [2] | Potency [3] | Potency [4] | Potency [5] | Potency [6] | Potency [7] | Potency [8] | Potency [9] | Potency [10] | activity, negative = cell killing [11, 13] -7.91% | activity, negative = cell killing [11, 14] -10.9% | activity, negative = cell killing [11, 16] -20.8% | activity, negative = cell killing [11, 15] 14.2% | Potency [12]

Cc1cc2c(cc1S(N)(=O)=O)S(=O)(=O)CCC2
inactive: Potency [1] | Potency [2] | Potency [3] | Potency [4] | Potency [5] | Potency [6] | Potency [7] | Potency [8] | Potency [9] | Potency [10] | activity, negative = cell killing [11, 17] 4.86% | activity, negative = cell killing [11, 18] -8.12% | activity, negative = cell killing [11, 19] 3.88% | activity, negative = cell killing [11, 20] -0.554% | Potency [12]

CCC(=O)Nc1ccc(O)cc1
inactive: Potency [1] | Potency [2] | Potency [3] | Potency [4] | Potency [5] | Potency [6] | Potency [7] | Potency [8] | Potency [9] | Potency [10] | activity, negative = cell killing [11, 13] -16% | activity, negative = cell killing [11, 14] -0.42% | activity, negative = cell killing [11, 16] -15.2% | activity, negative = cell killing [11, 15] -16.9% | Potency [12]
